Measured potencies and affinities stand elsewhere.
System: Klebsiella pneumoniae
Details: Concentration 32 ug.mL-1; ASSAY_TEST Inhibition of Bacterial Growth; detection method Absorption (OD600); MEDIA CAMHB; plate type 384well; NBS; CORNING #3640; time 18 hr

Structure (SMILES) | Inhibition [%]
O=C(N/N=C1\C[C@@H]2[C@H](COC(c3ccccc3)(c3ccccc3)c3ccccc3)C[C@H](CO)[C@@H]2C1)c1ccncc1 | 2.31
O=C(NN=CC[C@@H]1[C@@H](/C=C/[C@@H](O)CCc2ccccc2)[C@H](O)C[C@@H]1O)c1ccncc1 | 16.12
O=C(NNC(=O)c1cccc([N+](=O)[O-])c1C(=O)O)c1ccncc1 | 15.09
O=C(NN=CC[C@H]1[C@H](CO)[C@@H](O)C[C@H]1O)c1ccncc1 | 13.38
COC(=O)CCCCCC[C@@H]1[C@@H](/C=N/NC(=O)c2ccncc2)[C@H](O)C[C@@H]1O | 5.87
O=C(NNC(c1ccccc1)(c1ccccc1)c1ccccc1)c1ccncc1 | 4.48
O=C(NN=C[C@H]1[C@H]2CC(O)OC[C@H]2C[C@H]1O)c1ccncc1 (some centres not stated) | 2.56
O=C(N/N=C1/C[C@H]2[C@H](CO)[C@@H]1C[C@@H]2Cl)c1ccncc1 | 18.7
O=C(NN=C[C@H]1[C@@H]2CCO[C@@H]2C[C@@H]1O)c1ccncc1 | 9.72
O=C(N/N=C/[C@@H]1C[C@H](CO)[C@@H]2CCC[C@@H]21)c1ccncc1 | 17.88
CC(C)(C)[Si](C)(C)O[C@H](/C=C/[C@@H]1[C@@H](CC=NNC(=O)c2ccncc2)[C@@H](O)C[C@H]1O[Si](C)(C)C(C)(C)C)CCc1ccccc1 | 11.71
COC(=O)CCCCCC[C@@H]1[C@@H](/C=N/NC(=O)c2ccncc2)[C@H](OC(=O)c2ccccc2)C[C@@H]1O | 15.74

Source: ChEMBL document CHEMBL4513156, “CO-ADD screening of NCPRI (Romania) compounds”
